# Measured values taken from PubChem BioAssay AID720518 (National Center for Advancing Translational Sciences (NCATS), 2013).
# Inconclusive results are not listed. The source made the active and inactive calls. Calls follow the shape of the full dose curve.
# Test: qHTS for Inhibitors of Cell Surface uPA Generation: Wild-type Protective Antigen (WT-PrAg) Counterscreen for Cherry-picked Compounds; also: 0% is about no effect
# Details: cells, WT protective antigen toxicity counterscreen; series mostly up to 115 µM; activity (protection): at the top concentration
row,SMILES,activity (protection)
1,Cc1ccc(C23CC4CC(CC(C(=O)NN)(C4)C2)C3)cc1,-1.5% (inactive)
2,CCOc1ccc(N(CC(=O)Nc2ccc(CC)cc2)S(=O)(=O)c2c(C)[nH]c(=O)[nH]c2=O)cc1,-0.814% (inactive)
3,Cc1ccccc1C(=O)Nc1ccccc1N1CCCCC1,1.64% (inactive)
4,COc1cc(/C=C(/C#N)C(=O)Nc2ccccc2)ccc1OCc1ccc(C(=O)O)cc1,0.55% (inactive)
5,COc1ccc(CC(=O)NNS(=O)(=O)c2ccccc2[N+](=O)[O-])cc1OC,-0.806% (inactive)
6,Cc1ccc2sc(NNC(=O)c3ccc4c(c3)OCCO4)nc2c1C,-2.4% (inactive)
7,Cc1nc(NC(=O)COC(=O)CCc2ccccc2)c(Cl)cc1Cl,-2.5% (inactive)
8,O=C(O)c1ccccc1/C=N/NC(=S)NC1CCCCC1,0.478% (inactive)
9,O=C(NNC(=O)c1cccnc1)c1ccncc1,-0.865% (inactive)
10,COC(C[C@H](O)[C@H](C)[C@@H](O)COCc1ccccc1)OC,-1.08% (inactive)
11,Cc1ccc2cc(C=O)c(Cl)nc2c1,-0.682% (inactive)
12,Cc1c(NC(=S)Nc2ccc(Cl)cc2)c(=O)n(-c2ccccc2)n1C,-0.304% (inactive)
13,O=C(NCc1ccc(F)cc1)c1cc(S(=O)(=O)N2CCCCC2)ccc1N1CCOCC1,-0.974% (inactive)
14,COc1cc2c(cc1OC)CN(C(=O)c1ccc(-c3ccccc3)cc1)CC2,-2.51% (inactive)
15,Cc1cc(C)cc(NC(=O)C(OC(=O)c2ccc(O)cc2)c2ccccc2)c1 (stereo not given),-1.09% (inactive)
16,O=C(Cc1ccccc1)Nc1ccc(NC(=O)c2ccccc2)c(Cl)c1,-1.13% (inactive)
17,Cn1cccc1Cc1nnc(SCC(=O)Nc2ccc3c(c2)OCCO3)n1-c1ccc(F)cc1,-1.41% (inactive)
18,CC1=NN(C(N)=S)C(=O)C1N=Nc1ccccc1C(=O)O (stereo not given),-0.58% (inactive)
19,Cc1ccc(/C=N/NC(=O)c2ccc3nc[nH]c3c2)s1,-2% (inactive)
20,CC(C)CCN1C(=O)c2ccc(-c3nc4ccccc4c(=O)o3)cc2C1=O,-0.862% (inactive)

row,SMILES,activity (protection)
1,O=C(NCCN1CCOCC1)c1ccccc1Cl,-1.14% (inactive)
2,O=C(O)c1ccc(-c2ccc(/C=C3\NC(=O)N(Cc4ccc(Cl)cc4)C3=O)o2)cc1,0.0956% (inactive)
3,Oc1c(N=NC(=S)Nc2ccccc2F)c2ccccc2n1Cc1ccccc1Cl,-0.848% (inactive)
4,O=[N+]([O-])c1ccc(-c2cn3c(n2)SCC3)cc1,-1.19% (inactive)
5,Cc1ccsc1/C=C(\C#N)C(=O)NC1CCS(=O)(=O)C1 (stereo not given),-0.97% (inactive)
6,O=S(=O)(NCCc1ccccc1F)c1cccc(S(=O)(=O)N2CCOCC2)c1,-1.88% (inactive)
7,Cc1ccc(C(=O)NNC(=O)CNc2cccc(Cl)c2)cc1,-0.357% (inactive)
8,CC(/C=C/C1(O)C(C)CC(O)CC1(C)C)OC1OC(CO)C(O)C(O)C1O (stereo not given),1.61% (inactive)
9,COc1ccccc1NC(=O)Cn1nnc(-c2ccccc2NC(=O)c2cc3ccccc3oc2=O)n1,-0.855% (inactive)
10,COC(=O)[C@H](CC(C)C)N(Cc1ccccc1)S(=O)(=O)N(Cc1ccc(OC)cc1)[C@@H](CC(C)C)C(=O)OC,1.45% (inactive)
11,O=C(COC(=O)C1CC2C=CC1C2)NCc1ccccc1Cl (stereo not given),1.12% (inactive)
12,Cc1cnc(C(=O)OCC(=O)Nc2ccc3c(c2)OCCO3)cn1,0.158% (inactive)
13,COC(=O)/C(C#N)=C\c1c(OC)[nH]c2ccccc12,-0.248% (inactive)
14,CCC(=O)N1CCC(NC(=O)Nc2ccc(OC(F)(F)F)cc2)CC1,-0.144% (inactive)
15,Cc1cccc(C(=O)Nc2cc(=O)n(C)c(=O)n2C)c1,-1.45% (inactive)
16,CC1=C(C(=O)OCc2ccccc2)C(c2cccc([N+](=O)[O-])c2)NC(=O)N1 (stereo not given),-1.14% (inactive)
17,CC(=O)COc1ccc2c(-c3cccc([N+](=O)[O-])c3)cc(=O)oc2c1,-2.02% (inactive)
18,OC(COc1ccc(Br)cc1)CN1CCN(c2ccccc2)CC1 (stereo not given),-0.779% (inactive)
19,COc1ccccc1CN1CC(C(=O)NCc2cccc(C)n2)CCC1=O (stereo not given),-1.44% (inactive)
20,COCCn1c(SCC(=O)Nc2ccc(F)cc2)nc2ccccc2c1=O,4.62% (inactive)
